Results reported in PubChem BioAssay (NCI).
About 79,000 compounds went through this panel and 15% of them were active in at least one assay; those are over-represented in the sample as a whole. Values without a mark were called inactive. Calls of active or inactive are those of the source. Cut-off read from the data, not from the text of the source: active = growth inhibition above about 70%; inactive = the rest.

Tests used:
[1] = NCI Yeast Anticancer Drug Screen. Data for the rad50 strain (AID 155);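 note: 0% = growth of vehicle-only cultures of the same strain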; details: S. cerevisiae rad50 strain growth inhibition; at 50.0 µM; hits give high values
Method in brief: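 DNA repair mutant yeast, compound exposure, growth read-out; inhibition is taken relative to vehicle.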

[2] = NCI Yeast Anticancer Drug Screen. Data for the mec2-1 strain (AID 157); details: S. cerevisiae mec2-1 strain, at 50.0 µM, hits give high values
Method in brief: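 mec2-1 yeast strain, carrying an alteration in DNA damage repair or cell cycle control, was exposed to compounds; growth inhibition was measured relative to vehicle-treated controls.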

[3] = NCI Yeast Anticancer Drug Screen. Data for the sgs1 mgt1 strain (AID 161);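 note: 0% = growth of cultures given vehicle only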; details: S. cerevisiae sgs1 mgt1 strain, at 50.0 µM, hits give high values
Method in brief: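 This yeast growth screen uses a strain with defined DNA-repair lesions; compound-treated growth is compared with vehicle-treated growth.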

[4] = NCI Yeast Anticancer Drug Screen. Data for the cln2 rad14 strain (AID 165);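 note: 0% = growth equal to vehicle treated cultures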; details: S. cerevisiae cln2 rad14 strain, at 50.0 µM, hits give high values
Method in brief: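 Yeast carrying cln2 and rad14 alterations (cell cycle control and DNA damage repair) were exposed to compounds. Growth inhibition was measured against vehicle-treated controls.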

[5] = NCI Yeast Anticancer Drug Screen. Data for the bub3 strain (AID 167); details: S. cerevisiae bub3 mutant strain, at 50.0 µM, hits give high values
Method in brief: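 In this screen, a yeast mutant lacking normal mitotic checkpoint function is challenged with compound. Relative growth versus vehicle gives the inhibition value.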

[6] = NCI Yeast Anticancer Drug Screen. Data for the mlh1 rad18 strain (AID 175); details: S. cerevisiae mlh1 rad18 strain growth inhibition; at 50.0 µM; hits give high values
Method in brief: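 Growth inhibition of the yeast strain was measured after compound exposure and expressed relative to vehicle-treated controls. The strain carries defined defects in DNA damage repair.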

SMILES | growth inhibition [1] | growth inhibition [2] | growth inhibition [3] | growth inhibition [4] | growth inhibition [5] [%] | growth inhibition [6]
NC(=O)C1CC(O)CC(C(N)=O)O1 (stereo unspecified) | -6.75% | 8.3% | -9.55% | 3.4% | -2.35 | -23.9%
COc1ccccc1OCC(COC(=O)Nc1ccccc1)OC(=O)Nc1ccccc1 (stereo unspecified) | -44.2% | -27.2% | -30.4% | -0.6% | -17.6 | -17.8%
CCCCCCCC(=O)Nc1nnc(SCCCCCCCCCCSc2nnc(NC(=O)CCCCCCC)s2)s1 | -33.5% | -14.9% | -5.55% | -52.3% | -0.5 | -4.45%
CCC[C@@H]1C[C@@H](OC(=S)SC)C[C@H]2CCC(=O)N12 | -3.1% | -9.6% | -7.85% | -4.9% | 44.9 | -16.6%
COc1ccc(CCNC(=S)NC(=O)c2ccc(Cl)c(Cl)c2)cc1OC | 47.6% | 47% | 68.3% | 49.5% | 44.4 | 56%
CCC1(CC)C(=O)N(C(=O)c2ccc(Cl)cc2)N(C(=O)c2ccccc2Cl)C1=O | 22.3% | 23.8% | 5.8% | 41.8% | 49.2 | -53.5%
NNc1ccc([N+](=O)[O-])c2[nH][nH]c(=O)c12 | 8% | 6.5% | 27.1% | 11.2% | 31.9 | 11.4%
Cc1ccc(C(=O)c2ccccc2)cc1C[N+](C)(C)C | 20.3% | 3.35% | 10.3% | 12% | -5.3 | 4.9%
ClC(=Nc1ccccc1)c1cc(N2CCOCC2)ccn1 | 24.1% | 11.1% | 13.3% | 8.35% | 19.1 | 14%
O=C(NC(=O)C1(C(=O)O)CCCC1)Nc1ccccc1 | 7.95% | -7.05% | 6.4% | -39.1% | 27.4 | -9.15%
Cc1ccc(-n2c(=S)n(-c3ccccc3C)c3nc4ccccc4nc2/c3=N\Nc2ccccc2)cc1 | -6.85% | 3.5% | -14.8% | -16.1% | 1.3 | -22.1%
CCc1ccc2c(c1)C(=O)c1c(c(-c3ccccc3)c3ccccc3c1-c1ccccc1)C2=O | -5.95% | -4.5% | -6.4% | -18.1% | 13.8 | 8.65%
COc1cc2c(cc1OC)C1CC(CC(N)=O)(C(N)=O)CCN1CC2 (stereo unspecified) | 2.35% | 16.6% | 14.6% | -49.5% | 1.5 | 17.5%
C=C1C(=O)OC2CCCC(O)C12 (stereo unspecified) | 2.35% | 2.45% | -6.55% | -39% | -12.2 | 1.9%
Cc1c(Br)[n+](=O)c2ccccc2n1[O-] | 1.6% | 6.45% | 17.4% | 14.2% | 11.9 | 21.9%
C(=C\C[P+](c1ccccc1)(c1ccccc1)c1ccccc1)/C[P+](c1ccccc1)(c1ccccc1)c1ccccc1 | 12.3% | 13% | 4.95% | -5.55% | -2.75 | 27.9%
Cc1[nH]nc(C(=O)O)c1[N+](=O)[O-] | 35.6% | 11.3% | 20.2% | -25.7% | -3.2 | 8.2%
Nc1ccccc1C(F)(F)F | 2.45% | 5.65% | 1.2% | 4.1% | 3.3 | 8.25%
NC(=O)Cc1c[nH]c2ccc(Br)cc12 | -24.1% | -53.8% | -8.4% | 11.4% | -20.7 | -13.2%
N#C/C(=C/NC(=S)NCc1ccccc1)C(N)=O | -32.6% | -42.1% | -4.6% | 0.25% | 6.7 | -0.3%
CC(C)CCCC(C)C1CCC2C3CC([N+](=O)[O-])=C4CC(O[N+](=O)[O-])CCC4(C)C3CCC12C (stereo unspecified) | 50.4% | 20.1% | 37.1% | 23.6% | 1.95 | 20.2%

SMILES | growth inhibition [1] | growth inhibition [2] | growth inhibition [3] | growth inhibition [4] | growth inhibition [5] [%] | growth inhibition [6]
CCOC(=O)c1cnc2ccccc2c1OCC | -5.45% | -12.2% | -6.5% | -43.9% | 2.55 | 0.55%
CCOC(=O)/C=C/C(=O)OCC | -2.15% | -0.2% | -4.8% | -2.55% | 6.65 | -2.65%
C/C(=N\O)C(=O)c1cccc([N+](=O)[O-])c1 | 12% | 8.3% | 15.4% | 2.75% | -7.45 | 27.1%
CCOC(=O)CCCN | -8.45% | -3% | -6.95% | 56.7% | -39.8 | -16.1%
COc1ccc(C(C)S(=O)(=O)c2ccccc2)cc1OC (stereo unspecified) | 6.2% | 8.8% | -2.9% | -5.9% | 6.1 | 5.5%
O=C1CN(CCCCl)CC(=O)N2Cc3ccccc3CN12 | -9.05% | 5.3% | -15.7% | -10.1% | -3.7 | -20.1%
Cn1c(=O)oc2cc(Br)ccc21 | -8.9% | 0.7% | -3.1% | 18.9% | 23 | -67.8%
CC1(C)CC2(C)CC1CC2O (stereo unspecified) | 3.5% | 9.6% | -1.95% | 14.8% | 3.85 | -25.4%
CCOC(=O)c1cc(-c2ccccc2)nc2nc(N)ccc12 | 15.2% | -3.15% | 5.65% | 9.05% | 13.2 | 15.2%
COc1cc(-c2ccc(Br)[nH]2)[nH]c1C=NCC(C)C | 78.5% (active) | 78.5% (active) | 78.8% (active) | 78.2% (active) | 69 | 86.7% (active)
NCc1c(Cl)c(Cl)c(Cl)c(CN)c1Cl | 21.3% | -14.2% | 14.1% | 11.9% | 17.8 | 19.5%
CC(O)C(O)C(O)C(O)C(/C=N/Nc1ccccc1)=N/Nc1ccccc1 (stereo unspecified) | 3.75% | -14% | 8.1% | -9.95% | 0.25 | 22.8%
CCCCCCCCCOc1ccc2ccccc2c1 | -16.9% | 16.1% | 22.4% | -17.9% | -15.2 | -4.5%
CC1C(O)CCC2C1(C)CCC1C2(C)CCC2(C)C3CC(C)(C)CCC3(C)CCC12C (stereo unspecified) | -4.9% | -3.3% | 12.4% | -10.1% | 5.75 | -6.75%
CCCCOC(=O)C(C)OC(=O)COc1ccc(Cl)cc1C (stereo unspecified) | 5.05% | -13.7% | 15.4% | -40.7% | 2.25 | -1.05%
C/C(CC(c1ccccc1)c1ccccc1)=N\Nc1ccc([N+](=O)[O-])cc1[N+](=O)[O-] | 13.4% | 3.95% | 14.4% | 19.2% | 7.4 | 8.55%
CC1=Nc2c(C)noc2CC(c2ccccc2O)C1 (stereo unspecified) | -1.5% | -2.6% | -2.05% | 27.2% | -15.8 | -5.35%
CC1(C)C2(SCCS2)C(C)(C)C12SCCS2 | 22.9% | 3.05% | 17.9% | 3.75% | 11.4 | 5.4%
Clc1ccc(C2NC(c3ccc(Cl)cc3)NC(c3ccc(Cl)cc3)N2)cc1 (stereo unspecified) | 28.4% | 14% | 35.5% | -5.4% | 8.75 | -2%
Cc1cc(=O)n2cn[nH]c2n1 | 24.4% | -11.6% | 24.1% | 5.25% | 9.25 | 25.8%
